The nature of test [1]: inhibitors of TNFa-induced NFkB p65 translocation, primary screen, imaging, HUVEC, MLSMR starter and 10KST1 sets (AID 438;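 active means inhibition above 20% together with a positive visual image hit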;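 further: compound added about 3h40 before a 20 min TNFalpha stimulation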;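 on inhibition: signal is the nuclear over cytoplasmic p65 intensity ratio per well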). As to conditions: HUVEC TNFa-induced p65 nuclear translocation; cell count: measured here: nuclei count (cytotoxicity indicator), at 2.08 µM; inhibition: at 2 µM, stronger effect = higher value, 0% TNFa-plus-vehicle, 100% no-TNFa wells.
Test [2] in a line: inhibitors of mutant huntingtin aggregation, primary screen, imaging, exon1htt(103Q)mCFP cells, high-content imaging (AID 483;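 active means visual image review flags a hit and inhibition of aggregation exceeds 20%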;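 further: compound exposure lasted 3 days before fixation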;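 on nuclei count: percent of the per-plate median nuclei count of sample wells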). To be noted: exon1htt(103Q)mCFP cell line, aggregate imaging, at 2 µM; inhibition of aggregation: stronger effect = higher value; nuclei count: measured here: cell count, toxicity.
A short description of test [3]: inhibitors of E-selectin induction by TNFa, primary screen, imaging, HUVEC, immunofluorescence, MLSMR starter and 10KST1 sets (AID 487;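 active means visually confirmed hit in the image check and inhibition above 20%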;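 on inhibition: signal is fraction of cell area covered by stained E-selectin grains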;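 on nuclei count: 100% = median nuclei count of all wells on the same plate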). As to conditions: HUVEC TNFalpha-induced E-selectin immunofluorescence imaging, at 2 µM; inhibition: stronger effect = higher value; nuclei count: measured here: cell number, toxicity.
Test [4] deals with Voltage-gated potassium channel subunit beta-2 (Rattus norvegicus) (UniProt P62483). Put plainly: KvBeta enzyme negative modulators, primary screen, biochemical, NADPH fluorescence (AID 622).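 Further: slope of raw intensity against log time taken from 70 to 1610 s.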 To be noted: recombinant KvBeta, 4-cyanobenzaldehyde reduction, at 10 µM, stronger effect = higher value.
Chain of Voltage-gated potassium channel subunit beta-2 (Rattus norvegicus) (P62483 whole entry, looked up): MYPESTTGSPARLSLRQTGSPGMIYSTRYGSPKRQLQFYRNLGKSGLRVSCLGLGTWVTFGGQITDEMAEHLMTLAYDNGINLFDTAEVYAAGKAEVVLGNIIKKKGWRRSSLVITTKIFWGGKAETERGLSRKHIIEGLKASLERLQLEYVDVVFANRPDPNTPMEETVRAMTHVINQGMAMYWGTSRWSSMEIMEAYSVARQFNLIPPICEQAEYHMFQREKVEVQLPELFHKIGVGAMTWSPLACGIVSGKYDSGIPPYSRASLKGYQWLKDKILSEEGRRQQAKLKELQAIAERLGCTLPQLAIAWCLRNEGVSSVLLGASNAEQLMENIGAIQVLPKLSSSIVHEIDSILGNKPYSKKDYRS
For test [5] the target is unchanged. As to the kind of experiment: KvBeta positive modulators, primary screen, biochemical, NADPH fluorescence (AID 623;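 active means NADPH fluorescence slope more negative than the mean of all samples by about 3 SD, 99.7% confidence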;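 further: fluorescence intensity change per second fitted from 20 to 320 s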). As to conditions: Recombinant KvBeta, NADPH fluorescence decrease slope, 10 min; at 10 µM; stronger effect = lower value.
For test [6], the target named is Alpha-2C adrenergic receptor (Homo sapiens) (UniProt P18825). Put plainly: modulators of alpha2C/GIRK thallium flux, primary screen, cell-based, HEK293 alpha2C/GIRK1/2 (AID 624;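 active means fluorescence slope after compound addition differing from the mean of all screened samples at 99.7% confidence, in either direction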;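 further: slope of fluorescence ratio to pre-addition baseline per second over 15 to 24 s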). To be noted: thallium flux BTC fluorescence, at 10 µM, actives lie on both sides.
Chain of Alpha-2C adrenergic receptor (Homo sapiens) (P18825 whole entry, looked up): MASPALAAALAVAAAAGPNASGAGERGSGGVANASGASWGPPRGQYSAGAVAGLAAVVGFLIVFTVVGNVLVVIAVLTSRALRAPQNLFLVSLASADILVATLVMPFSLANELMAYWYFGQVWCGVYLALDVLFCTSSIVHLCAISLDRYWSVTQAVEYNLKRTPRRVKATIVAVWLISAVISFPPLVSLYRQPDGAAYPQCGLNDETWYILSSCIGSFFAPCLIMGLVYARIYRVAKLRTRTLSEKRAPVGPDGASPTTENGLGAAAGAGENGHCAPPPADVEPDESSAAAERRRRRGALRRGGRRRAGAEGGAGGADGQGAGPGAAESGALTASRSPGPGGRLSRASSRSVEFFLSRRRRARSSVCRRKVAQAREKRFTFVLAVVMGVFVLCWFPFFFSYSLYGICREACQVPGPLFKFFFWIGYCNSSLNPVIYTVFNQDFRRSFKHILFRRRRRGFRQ
Test [7] is described as follows: inhibitors of Sendai virus-induced IRF3 signaling, primary screen, TLR/RLR signaling modifier project, cell-based, Sendai virus stimulus, luciferase, 10K MLSCN set (AID 602276;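 active means inhibition at or above 50% at 10 µM; inactive means inhibition below 50%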;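 further: firefly luciferase from ISG56 promoter only with Renilla not read in this screen; 0% = Sendai virus plus DMSO and 100% = medium plus DMSO without virus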). As to conditions: HEK293 RL24 IRF3 luciferase reporter, at 10 µM, stronger effect = higher value. For orientation: In a reporter assay the amount or activity of a reporter protein is the signal.
Test [8] can be described thus: inhibitors of poly I:C-induced TLR3 signaling, primary screen, cell-based, poly I:C stimulus, luciferase, 10K MLSCN set (AID 602277;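 active means inhibition of the reporter signal at or above 50%; inactive means inhibition below 50%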). As to conditions: HEK293-TLR3 RL24 IRF3 luciferase reporter, at 10 µM, stronger effect = higher value.

Structures are written as SMILES. The source made the active and inactive calls.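 How the source made its calls, unless noted: active means fluorescence slope higher than the sample average by over 3 SD (cut at about -0.22 in these data, passing the limit was not always enough); inactive means the rest.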

The inhibition is the change of the read-out against control, counted positive when it falls. With `Cc1cccc(N(CC(=O)Nc2ccc(CC#N)cc2)S(C)(=O)=O)c1`, in test [1], the cell count was 487. Moreover, the inhibition in test [1] is -15.7% (inactive); in test [3], -87.9% (inactive); in test [7], 16.7% (inactive); in test [8], 28.7% (inactive). Besides, the inhibition of aggregation in test [2] was -17.9% (inactive). Further, the values for the nuclei count in test [2] and in test [3] were 106% and 109%, respectively. In addition, the fluorescence slope in test [4] was -0.483 (inactive). Also, the NADPH fluorescence slope in test [5] is -2.6e-05 (inactive). In addition, the slope in test [6] is 0.00518 (inactive).

Turning to `O=C(NCCN1CCOCC1)c1ccc2c(c1)N(Cc1ccccc1F)C(=O)CS2`, in test [1], the cell count turned out to be 591. For the same compound, the inhibition is 5.8% (inactive) in test [1], -51.7% (inactive) in test [3], 9.96% (inactive) in test [7] and 22.6% (inactive) in test [8]. The inhibition of aggregation in test [2] is 6% (inactive). Besides, the figures for the nuclei count in test [2] and in test [3] were 67.6% and 111%, respectively. The fluorescence slope in test [4] is -0.456 (inactive). Also, in test [5], the NADPH fluorescence slope was -2e-06 (inactive). In addition, the slope in test [6] was 0.00607 (inactive).

With `COC(=O)C1C(=O)C2=C(CC1C)NC(=O)CC2c1ccccc1` (centres undefined), the cell count in test [1] came out at 285. Moreover, the inhibition in test [1] was -14.6% (inactive); in test [3], 48.6% (inactive); in test [7], 9.64% (inactive); in test [8], 22.4% (inactive). Besides, the inhibition of aggregation in test [2] was 14.6% (inactive). The results for the nuclei count in test [2] and in test [3] were 92.8% and 80.1%, respectively. Also, the fluorescence slope in test [4] was -0.388 (inactive). Further, the NADPH fluorescence slope in test [5] was -4.9e-05 (inactive). Also, the slope in test [6] is 0.00369 (inactive).

As to `Cc1nnc(N(C)C(=O)c2cccnc2)s1`, in test [1], the cell count amounted to 704. The inhibition is -7.5% (inactive) in test [1], -47.1% (inactive) in test [3], -6.83% (inactive) in test [7] and -1.4% (inactive) in test [8]. Besides, the inhibition of aggregation in test [2] is 8.5% (inactive). In addition, the nuclei count in test [2] and in test [3] was 109% throughout. Further, the fluorescence slope in test [4] is -0.547 (inactive). The NADPH fluorescence slope in test [5] was 3.7e-05 (inactive). Further, the slope in test [6] was 0.0062 (inactive).

As for `O=c1[nH]c2cc3c(cc2cc1C(c1nnnn1Cc1ccccc1)N1CCCc2ccccc21)OCO3` (centres undefined), in test [1], the cell count was found to be 552. The inhibition in test [1] is -7.7% (inactive); in test [3], 20.7% (inactive); in test [7], 10.6% (inactive); in test [8], 15.5% (inactive). Besides, the inhibition of aggregation in test [2] was 16.5% (inactive). For the same compound, the nuclei count in test [2] came to 100%; in test [3], 108%. Moreover, the fluorescence slope in test [4] is -0.621 (inactive). In addition, the NADPH fluorescence slope in test [5] is 1.7e-05 (inactive). For the same compound, the slope in test [6] was 0.0031 (inactive).

On to `COc1ccc2c(c1)CCc1cc(C(=O)N3CCN(c4ccc(N5CCOCC5)nn4)CC3)sc1-2`, for which the cell count in test [1] was found to be 583. For the same compound, the inhibition in test [1] was 5.5% (inactive); in test [3], -61.7% (inactive); in test [7] it was 2.81% (inactive); in test [8], -42.5% (inactive). In addition, the inhibition of aggregation in test [2] is -28.1% (inactive). Also, the results for the nuclei count in test [2] and in test [3] were 127% and 114%, respectively. In addition, the fluorescence slope in test [4] is -0.499 (inactive). Further, in test [5], the NADPH fluorescence slope is -1.1e-05 (inactive). In addition, the slope in test [6] is 0.00712 (inactive).

With `CCCCOc1ccc(-c2ncc(C(=O)OCC)c(N)n2)cc1`, in test [1], the cell count was 377. Besides, the inhibition in test [1] is 1.6% (inactive); in test [3] it was -71.6% (inactive); in test [7] it was 0.257% (inactive); in test [8], -34.4% (inactive). For the same compound, the inhibition of aggregation in test [2] is 16.9% (inactive). In addition, the nuclei count worked out at 73.4% in test [2] and 115% in test [3]. The fluorescence slope in test [4] was -0.452 (inactive). In addition, the NADPH fluorescence slope in test [5] is -4.6e-05 (inactive). Also, the slope in test [6] is 0.00612 (inactive).

With `CC12CCC(C(=O)O)(c3nc(C#N)c(C#N)nc31)C2(C)C` (centres undefined), the cell count in test [1] was 437. For the same compound, the inhibition in test [1] is -4.7% (inactive); in test [3], -15.3% (inactive); in test [7] it was 15.9% (inactive); in test [8], 21.6% (inactive). In addition, in test [2], the inhibition of aggregation was 26.3% (inactive). In addition, the results for the nuclei count in test [2] and in test [3] were 90.9% and 106%, respectively. Moreover, in test [4], the fluorescence slope was -0.618 (inactive). Further, the NADPH fluorescence slope in test [5] was -3.8e-05 (inactive). In addition, the slope in test [6] is 0.0041 (inactive).

With `Cc1cccc(NC(=O)c2cnc3sccn3c2=O)n1`, the cell count in test [1] came out at 613. The inhibition in test [1] is -1.9% (inactive); in test [3] it was -24.4% (inactive); in test [7], -25.6% (inactive); in test [8], -61.7% (inactive). The inhibition of aggregation in test [2] is -0.7% (inactive). The nuclei count was determined as 115% in test [2] and 109% in test [3]. Further, the fluorescence slope in test [4] was -0.604 (inactive). In test [5], the NADPH fluorescence slope is 5e-07 (inactive). Also, the slope in test [6] was 0.00666 (inactive).

For `O=C1c2ccccc2C(=O)N1CCCn1nnc(-c2ccc(N3CCOCC3)cc2)n1`, the cell count in test [1] turned out to be 319. For the same compound, the inhibition in test [1] is -8.2% (inactive); in test [3], -80.5% (inactive); in test [7], 15.2% (inactive); in test [8], 21.3% (inactive). Moreover, the inhibition of aggregation in test [2] is 28% (inactive). Also, the nuclei count was 111% in test [2] and 109% in test [3]. Moreover, the fluorescence slope in test [4] was -0.619 (inactive). In test [5], the NADPH fluorescence slope is -1.3e-05 (inactive). Besides, the slope in test [6] is 0.00347 (inactive).

For `COc1ccccc1C(=O)Nc1ccc(N2CCN(Cc3ccccc3)CC2)cc1`, in test [1], the cell count was 690. Moreover, the inhibition in test [1] is 12% (inactive); in test [3], 19.4% (inactive); in test [7], 9.6% (inactive); in test [8] it was -11% (inactive). Further, the inhibition of aggregation in test [2] was 23.2% (inactive). Besides, the nuclei count in test [2] worked out at 95.9%; in test [3], 97%. In addition, the fluorescence slope in test [4] is -0.611 (inactive). Moreover, in test [5], the NADPH fluorescence slope is -1.3e-06 (inactive). Further, the slope in test [6] is 0.00369 (inactive).

Consider `COc1ccc(S(=O)(=O)Nc2cccc(C)n2)c2ccccc12`, for which, in test [1], the cell count was determined as 713. For the same compound, the inhibition in test [1] was 6.1% (inactive); in test [3] it was 41.3% (inactive); in test [7] it was -6.27% (inactive); in test [8], 0.733% (inactive). For the same compound, in test [2], the inhibition of aggregation was -1.6% (inactive). In addition, the nuclei count in test [2] came to 76.3%; in test [3] it was 92.3%. Further, in test [4], the fluorescence slope is -0.528 (inactive). The NADPH fluorescence slope in test [5] was 2.4e-05 (inactive). The slope in test [6] is 0.00605 (inactive).

As for `COCCNC(=O)CN1CCC(NC(=O)Nc2ccc(C(F)(F)F)cc2)CC1`, in test [1], the cell count came out at 515. The inhibition in test [1] was 0.8% (inactive); in test [3], -85% (inactive); in test [7], 5.43% (inactive); in test [8], 3.51% (inactive). The inhibition of aggregation in test [2] is -24.7% (inactive). In addition, the nuclei count is 70.9% in test [2] and 96.8% in test [3]. In addition, the fluorescence slope in test [4] is -0.296 (inactive). In test [5], the NADPH fluorescence slope is -4.5e-05 (inactive). Further, the slope in test [6] is 0.0053 (inactive).

For `Cc1cc(NC(=O)CSc2nnc(COc3cccc(C)c3C)n2Cc2ccco2)no1`, the cell count in test [1] was found to be 363. Also, the inhibition is -8.7% (inactive) in test [1], -60.4% (inactive) in test [3], 4.7% (inactive) in test [7] and 11.9% (inactive) in test [8]. In addition, the inhibition of aggregation in test [2] is 7.4% (inactive). Moreover, the nuclei count was determined as 93% in test [2] and 101% in test [3]. In addition, in test [4], the fluorescence slope was -0.6 (inactive). For the same compound, in test [5], the NADPH fluorescence slope is -6.6e-06 (inactive). Also, the slope in test [6] is 0.00725 (inactive).

The values above are taken from PubChem BioAssay.
